The source of these data is publication PMC12864922, “TDP-43 directly inhibits mRNA accumulation in neurites through modulation of mRNA stability”.

The full ranking holds about 9,900 sequences; the median of “r (bound/input frequency ratio)” is about 0.7, and the highest 2% start at about 6.5. This is one part of a sample in which the highest values are shown more often than they occur.

B1: ENSMUSG00000042529.105|Kcnj12 (ssRNA)
RNA: GGGAGUUCUACAGUCCGACGAUCGCUUCGAUAUCCGCAUGCUAAGGUCUGUUUUCUCCCUCACGUGGGCCAGGGCCUUAAGCGAGUUGUCAUGCUUAAGGAUGAAUCAGGCUGCUUGUGACCAUGUUAACGAUUCUAAUAAAGUGUCUGGAUGUCUCUUGGGGGUGGGGCCCACUAGGGUGAAUCUGGCUUGCUCUUCUGUUUGAUGUUGUUGUACCUCAGCUGCCUCAGGGCUGGGUUUAGACACCCCUUCCCCCACCCCCACUCCGUACUCCCUGUUGUGCUUCCCUUCCUAUUUAGUCCCCUCUUGCGGUCGCACUAGUGUGGAAUUCUCGGGUGUCAAGG
B2: ENSMUSG00000090935.77|Synj2bp (ssRNA)
RNA: GGGAGUUCUACAGUCCGACGAUCGCUUCGAUAUCCGCAUGCUACUUUGUCAGCAUAGGCAGGAGUCCUUUAGGAUUUCUGCCUAUCAGUAAAAGAAGUAUGUAACCCAAGUUCUACCUUCAGUGGAUUAAAGUUUCAUUAAGUGAAAAUGGAAAGAAAGUAGAAUUACUUGGUAAGAGGCCAAAUGAGGAUACAGAGGCUGAAGAAGAUUGAAAGGAGCUAGUGUAAACAAACAAACAAACAAACAAACAAAAAACCAAACCCCAAAACAAAAACAAAAACAAAACAAAAUUGGAGAAAGCAGCUCUUGCGGUCGCACUAGUGUGGAAUUCUCGGGUGUCAAGG
B3: ENSMUSG00000090935.604|Synj2bp|54:59 (ssRNA)
RNA: GGGAGUUCUACAGUCCGACGAUCGCUUCGAUAUCCGCAUGCUACUAAUAGACACUGUUUGCUUCAGUUGUUUUUGUUUCCUUUUCCUACAGUUUUCACACACGGUGAUUUCAUUUAAUUAAUUGGACAGUCUAGCCACAGGCAACAAAUAGAAAUAGUAUUUGUAAUUAUAGUCUAUGCCAGGGACUGUCUUAAACUGAUUAGUAACACUAUGACUUACCCUGAGAUCUAAGUAUUGCUAUAAAGAGACUGAAGAGGAGAGAAUAAAGUAUUUUCCUAGGACUACAUAGUUGGUAAAAGAGAACUCUUGCGGUCGCACUAGUGUGGAAUUCUCGGGUGUCAAGG
B4: ENSMUSG00000035279.10|Ssc5d|99:105 (ssRNA)
RNA: GGGAGUUCUACAGUCCGACGAUCGCUUCGAUAUCCGCAUGCUAAUGCCUUCAAACCACCCAGAAGCCAGACCUUACACUCAGCUUCAGACCACCUCACUCAAGGGCCAACCCCUAAUCACAACCCAGAUCCUUUUGGGCCAACACACACCCCAUUACCACCAGUAAGGGUCAUGGCUUGUGAGCCACCUGCCUUGGUGGAGCUGGUAGGUGCUGUGAGGGAGGUGGGUGACCAGCUGCAGAGACUGACCUGGGUCCUGGAGCAGGACCGGCAGGAGCGCCAAGUCCUGGCACUGGGCCUAGCCCUCUUGCGGUCGCACUAGUGUGGAAUUCUCGGGUGUCAAGG
B5: ENSMUSG00000031028.241|Tub (ssRNA)
RNA: GGGAGUUCUACAGUCCGACGAUCGCUUCGAUAUCCGCAUGCUAGGUUCUGGGGCUGGGCUUGGACACGCCCUCCAUUGGGAUGGCACCACUCAUCUGGUGGGCUUGGGAACUCCAAGCUCUUGCCUGUGUGCCAUCUGUGAGAAGCUUCUUGGAGCUGAGACACCAGAGGGAAGCAAAGAGCAUUUAGACAUUGCUUUUUGCUUUGAAAUAGAUAUGUUUGGAAACGCUAAGUAGAAGUUUAAAAAGUAGAGUCAUGUAGAGUCAUGCUUUGAAUAUGUGGGUCAUGCUUUAGAUAUGAAGAGCUCUUGCGGUCGCACUAGUGUGGAAUUCUCGGGUGUCAAGG
B6: ENSMUSG00000061578.211|Ksr2 (ssRNA)
RNA: GGGAGUUCUACAGUCCGACGAUCGCUUCGAUAUCCGCAUGCUAUGACACAAGAGGCAAAGCUGUCCCUAAGCAGAGAAUUAGCAGGGUUAGCCAGACAGCAAAAUCCAUGUAAACAUACAAAACCACCCCCCCUUUUUGAGUGGCCCUAUUGGAUGUACACACUAGGACCAAGCACGGGUCCAAAGCAGGAAGACUGAUUGACAGUAGUCACACUUCUAGAGAGAUGUACCCCAUGACACUUUCAAGUCUUUUCAGAACCUUCUCACCCCUUUGCAAAGCUCUUGCCGUCUGCACCCGGGACCCUCUUGCGGUCGCACUAGUGUGGAAUUCUCGGGUGUCAAGG
B7: ENSMUSG00000090935.117|Synj2bp (ssRNA)
RNA: GGGAGUUCUACAGUCCGACGAUCGCUUCGAUAUCCGCAUGCUAUUUGCCCUCACCAUGGUAGCAGUUUGGGCCUUCGUGAGAUACCGAAAGCAGCUUUGAAAUGCUUGCUGUCUUCCAGUGUGUCCAAUGAACUCUCUCUCUCACUCACCAUCUCUGACAUCCUCCCAUAUUCUUUCUCCUCCACAUAGCCAAUACAAGAUUUAAAGUGACUGCUUAUCACCCAAAACCCUGCUAUUCAAAAUCUCCUAUUCUAAUGGAAGAGUACAGGGGUUAUUUGAAGAAAAGCUGUGGUGGUGUGUGUGCUCUUGCGGUCGCACUAGUGUGGAAUUCUCGGGUGUCAAGG
B8: ENSMUSG00000061578.735|Ksr2 (ssRNA)
RNA: GGGAGUUCUACAGUCCGACGAUCGCUUCGAUAUCCGCAUGCUAUGUAUCAAGACCUUGGAGUUGUCUAAGGCUGUGGGUUUUAAAUACCUGCUGCAGGCCUCCCAUCUCUGGCUCUUUGUUUCCACUCUGGCCCAAGUUUGAGUCUCCAUAUGGGCCCUUCCUGUCCUCAUGCCCUGCCUGUCUUCAUUCCACCCAUCCACCCUCCUAAGGAUUGGUCUUGUUCCGAGAGUGAUCCUGGUAACGCCAAGCCUCCCUCUGCCCCUGUGUUGGCUUCUGUGACGGACUACCACACACCAAGAGGUCUCUUGCGGUCGCACUAGUGUGGAAUUCUCGGGUGUCAAGG
B9: ENSMUSG00000029028.148|Lrrc47 (ssRNA)
RNA: GGGAGUUCUACAGUCCGACGAUCGCUUCGAUAUCCGCAUGCUAUUGAGAACAUCAUGUUGUGAGUGUAAUCUUCUUAGAGCUUGUUUCCAGGCACCGUGCUGCCGCCAUGCUCCCAGGGCAGCAUCUGCCUUCCACGGCUGUGCUUGGAACUGUAGUGCUGGUCGUUGUUGGCACAUCUGCGCCUUGGCCAAGGAAGUUAUCUAUGUCCGUGUAGUCCUUUGUAGUCAGACAGAUGCUUCGUGGACUGUGCCUCACACAUGGCCCUGCAGGCUCCAUGUCAGCGUGUCCCACUAUUCAUGUCCCUCUUGCGGUCGCACUAGUGUGGAAUUCUCGGGUGUCAAGG
B10: ENSMUSG00000004113.103|Cacna1b (ssRNA)
RNA: GGGAGUUCUACAGUCCGACGAUCGCUUCGAUAUCCGCAUGCUAAUCCUAAGCAGGAGGUAGCUGAGUUGAGAUGGACCCAGCAAAUCCAAAUCCUAUGUCAUGGCCUCCAGCAUCCAGGGUGGGUCCUUGGGACUUUUCUUAGGAGGGACUUUCUGAGCCUCGUGGAGAGUGUGGUUUGUCCAAAUGUGUGGCAUGGGAGAUAGGGUACCCCUGAAAGCAAGGAAAGGAGCCCAGCUGUGGCCUGGUAGCACCUGCCGGCACCAGUGAUCUCACGUCUCUUGUGGUCUUGGAGUCAAAUAGCACUCUUGCGGUCGCACUAGUGUGGAAUUCUCGGGUGUCAAGG
B11: ENSMUSG00000061578.1429|Ksr2|169:173 (ssRNA)
RNA: GGGAGUUCUACAGUCCGACGAUCGCUUCGAUAUCCGCAUGCUAAGAUCUGUCUUGCUCUCUGUCUCUCUCACUCAUUGCCAACAUGUUGCUGGGAAAGAAUAUUUGAUUUAGAUGCCAAUCAGGAAGGCAAGUAGGAUGGAUGGAUGAGUGAGUGGAUAGGUAGGUAUAUAAAUGGAUGGAUGGGUGAUGGAUGGGUAAAUGAAUGGAUAGCAUACUGAAUGAAUGGAUGAUGGAUGAAUGGAUGGGUAGGUGGGUAGAUAGGUAUAUGAAUGAAUGGAUGAAUGGAUGGGUGAAUGGAUGGACUCUUGCGGUCGCACUAGUGUGGAAUUCUCGGGUGUCAAGG
B12: ENSMUSG00000035279.28|Ssc5d (ssRNA)
RNA: GGGAGUUCUACAGUCCGACGAUCGCUUCGAUAUCCGCAUGCUACAUUACCACCAGUAAGGGUCAUGGCUUGUGAGCCACCUGCCUUGGUGGAGCUGGUAGGUGCUGUGAGGGAGGUGGGUGACCAGCUGCAGAGACUGACCUGGGUCCUGGAGCAGGACCGGCAGGAGCGCCAAGUCCUGGCACUGGGCCUAGCCCAGUUGGUAGAGGCUGCUCAGGGGUUGGGGCAGCUGAGUGAGACUGUAAAGAGGCUAGCAGAGGUGGCCUGGCCCCCCAGCACUCCUGUGCCCAUGACCACCACCACACUCUUGCGGUCGCACUAGUGUGGAAUUCUCGGGUGUCAAGG
B13: ENSMUSG00000031028.488|Tub|93:99;130:136 (ssRNA)
RNA: GGGAGUUCUACAGUCCGACGAUCGCUUCGAUAUCCGCAUGCUAAGGAGGAGCUGAGAUGUGCACCCUUUUAAAUGAACAUGGGGUGGUGAUGGUGCCUUAACAAUCUUGACACUAAGGUGAAGCAAGCAAGUAAGCACACACCCUCUGGGAAGACAGGAGUCGGAAGCCAAGCACACACGCAACAGUCUGGAAGAGAGCUUUUGGUAAUCAUACCGUCUUCAGUGACAAGGCAACAAUGCUGUAAAGUGGGUUUGUUUGGUUUUGUUUUUUCUUUCUCUUUUAUGGAAAUGGCAGGUCUAUUUCUCUUGCGGUCGCACUAGUGUGGAAUUCUCGGGUGUCAAGG

The assay deals with TDP-43 (Homo sapiens, UniProt Q13148 1-414). As to the kind of experiment: RNA Bind-n-Seq with designed 260-mer pool; 25 mM Tris-HCl, 150 mM KCl, 3 mM MgCl2, BSA (printed 500 mg/mL), 20 units/mL SUPERase IN; pH not stated; 500 nM RNA pool, 1 h, 4 C; TDP-43 5, 50, 500 nM; high values mean tight binding. Conditions: protein: recombinant; tags: SBP (GST cleaved off with PreScission; pGEX-GST-SBP). The method, boiled down: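 For each oligo, R gives binding as its mapped-read-normalized abundance after pulldown divided by its abundance in input. Bead-captured SBP-tagged TDP-43 (5, 50 or 500 nM) was incubated with 500 nM of an in vitro-transcribed 260-nt 3′ UTR oligo pool for 1 h at 4 °C in 25 mM Tris-HCl, 150 mM KCl, 3 mM MgCl2, BSA and SUPERase IN on streptavidin beads. Washed, biotin-eluted RNA was reverse transcribed, PCR-amplified and sequenced.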
Chain of TDP-43 (Q13148 whole entry): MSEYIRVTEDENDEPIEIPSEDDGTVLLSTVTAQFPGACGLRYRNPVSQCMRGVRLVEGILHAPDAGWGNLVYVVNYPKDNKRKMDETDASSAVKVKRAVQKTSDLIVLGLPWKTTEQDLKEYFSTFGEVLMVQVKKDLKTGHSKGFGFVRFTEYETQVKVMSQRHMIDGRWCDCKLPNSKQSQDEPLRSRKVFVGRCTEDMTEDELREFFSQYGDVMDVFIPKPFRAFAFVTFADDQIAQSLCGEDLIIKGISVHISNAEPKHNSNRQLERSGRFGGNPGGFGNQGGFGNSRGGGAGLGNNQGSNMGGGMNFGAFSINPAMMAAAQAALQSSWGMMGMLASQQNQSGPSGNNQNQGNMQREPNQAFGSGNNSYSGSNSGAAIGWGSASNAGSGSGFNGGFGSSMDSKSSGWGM
Take B1: the binding signal was 3.16 R (bound/input frequency ratio).

For B2, the binding signal was 0.858 R (bound/input frequency ratio).

On to B3, for which the binding signal is 0.0675 R (bound/input frequency ratio).

Regarding B4, the binding signal was 1.24 R (bound/input frequency ratio).

Take B5: the binding signal is 0.949 R (bound/input frequency ratio).

For the molecule B6, the binding signal is 0.667 R (bound/input frequency ratio).

For the molecule B7, the binding signal is 1.43 R (bound/input frequency ratio).

With B8, the binding signal is 1.36 R (bound/input frequency ratio).

B9: the binding signal is 1.13 R (bound/input frequency ratio).

Consider B10, for which the binding signal was 1.15 R (bound/input frequency ratio).

On to B11, for which the binding signal is 5.89 R (bound/input frequency ratio).

B12: the binding signal was 0.915 R (bound/input frequency ratio).

In the case of B13, the binding signal was 0.906 R (bound/input frequency ratio).
